Consider 6 compounds from PubChem BioAssay (NCATS).

Assay [1] deals with Zika virus NS2B-NS3 protease (linked construct). Kind of assay: Primary screen NINDS Rhodamine qHTS for Zika virus inhibitors (AID 1347160). Further: nearly all actives have a fitted effect of over 55% in size. Further: potency means the concentration at half of the fitted maximal effect. The gist of the method: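 Kinetic fluorescence (Ex 480 nm, Em 540 nm) over 15 min with 1.5 microM Rhodamine110 peptide and 25 nM linked protease.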
In general terms: Quantitative high-throughput screening tests each substance at several concentrations.

The nature of assay [2]: Panc-1005 Cancer Cell Toxicity qHTS against the NCATS CANVASS Library (AID 1347349). Further: nearly all actives have a fitted effect of over 60% in size. Further: potency means the concentration at half of the fitted maximal effect. In outline: (§1)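 ATP content after 72 h treatment, detected by CellTiter-Glo luminescence (15min room-temperature development), reflects cell viability. Wells contained 1000 cells and received compounds at 11 concentrations.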
The nature of assay [3]: SW1088 Cancer Cell Toxicity qHTS against the NCATS CANVASS Library (AID 1347350). Further: nearly all actives have a fitted effect of over 75% in size. Further: potency means the concentration at half of the fitted maximal effect. The gist of the method: as §1
Assay [4] is described as follows: COV-362 Cancer Cell Toxicity qHTS against the NCATS CANVASS Library (AID 1347352). Further: potency means the concentration at half of the fitted maximal effect. The gist of the method:
(§2)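 Cells at 1000/well were given compound 4 h after plating in an 11-point series. Viability was read by CellTiter-Glo luminescence after 72 h at 37 degrees C.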

Assay [5] in a line: A2780 Cisplatin Sensitive Ovarian Cancer Cell Toxicity qHTS against the NCATS CANVASS Library (AID 1347353). Further: nearly all actives have a fitted effect of over 60% in size. Further: potency means the concentration at half of the fitted maximal effect. The gist of the method: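 A2780 cells, 750/well, settled 4 h at 37 °C, then treated with an 11-point compound series for 72 h. Viability was read as ATPLite luminescence after 10 min at room temperature, with bortezomib as control.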
Assay [6] can be described thus: UWB1.289-WTBRCA1 Cancer Cell Toxicity qHTS against the NCATS CANVASS Library (AID 1347354). Further: potency means the concentration at half of the fitted maximal effect. In outline:
as §2

Assay [7] is described as follows: HEK-293 Cancer Cell Toxicity qHTS against the NCATS CANVASS Library (AID 1347355). Further: nearly all actives have a fitted effect of over 65% in size. Further: potency means the concentration at half of the fitted maximal effect. On outcome: series mostly up to about 46 µM. The gist of the method:
as §2

Assay [8] has as its system NAD(P)H diaphorase (Clostridium kluyveri). The assay can be described thus: Diaphorse counterscreen qHTS: Assay Interference Panel against the NCATS CANVASS Library (AID 1347362). In outline: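 Counterscreen for coupling-enzyme interference: resorufin fluorescence from resazurin/NADH turnover, read after 5 min at room temperature. Compounds were tested over an 11-point series after 15 min dark preincubation with diaphorase in PBS-Tween.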
On the technique in general: A counterscreen serves to expose hits that act by an unwanted route or on another target.

Assay [9] is described as follows: KB-8-5-11 Cancer Cell Toxicity qHTS against the NCATS CANVASS Library (AID 1347364). Further: nearly all actives have a fitted effect of over 75% in size. Further: potency means the concentration at half of the fitted maximal effect. In outline: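 KB-8-5-11 cells, 500/well in DMEM + 10% FBS, given compounds in an 11-point series. Incubated 72 h at 37 °C. Viability by CellTiter-Glo luminescence. Confirmation also run with 1 uM tariquidar.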
A short description of assay [10]: SDT Cancer Cell Toxicity qHTS against the NCATS CANVASS Library (AID 1347365).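 Further: SDT canine glioma cells 500 per well in 1536 well plates; series mostly up to about 46 µM; nearly all actives have a fitted effect of over 60% in size.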 The gist of the method: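 SDT dog glioma cells (500/well) exposed to an 11-point compound series for 72 hr at 37C, 5% CO2. Cytotoxicity read as ATP content by CellTiterGlo luminescence; bortezomib titration as control.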
For assay [11], the target named is Nuclear receptor subfamily 1 group I member 3 (Homo sapiens) (UniProt Q14994). Kind of assay: qHTS for Constitutive Androstane Receptor (CAR) Antagonist screened against the NCATS CANVASS Library (AID 1347372).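 Further: cells stimulated with 50 nM CITCO agonist so inhibition reflects antagonism; luciferase from CYP2B6 promoter reporter driven by hCAR in HepG2 cells; series mostly up to about 46 µM.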 The gist of the method: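 HepG2-CYP2B6-hCAR double-stable cells plated, 4hr attach; cpd pin-transferred; CITCO 50 nM final; 24hr 37C/5% CO2; CellTiter-Fluor 1hr (fluorescence), then ONE-Glo luminescence.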
Sequence of Nuclear receptor subfamily 1 group I member 3 (Homo sapiens) (Q14994 whole entry, looked up): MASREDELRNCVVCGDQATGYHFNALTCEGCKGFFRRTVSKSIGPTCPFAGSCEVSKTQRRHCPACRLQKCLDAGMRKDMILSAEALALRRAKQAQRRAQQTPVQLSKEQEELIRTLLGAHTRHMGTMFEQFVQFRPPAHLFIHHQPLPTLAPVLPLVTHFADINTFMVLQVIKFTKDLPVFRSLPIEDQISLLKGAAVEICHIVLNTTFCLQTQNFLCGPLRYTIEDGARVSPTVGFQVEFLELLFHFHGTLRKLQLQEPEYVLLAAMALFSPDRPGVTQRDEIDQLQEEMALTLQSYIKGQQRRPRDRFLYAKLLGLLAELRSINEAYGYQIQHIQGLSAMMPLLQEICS

Assay [12] is described as follows: qHTS for Hypoxia signaling pathway (HIF-1) agonists against the NCATS CANVASS Library (AID 1347375). The gist of the method: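 HRE-bla ME-180 cells (0.5% dialyzed FBS) were pre-incubated 5 hrs at 37C, then exposed to compounds in an 11-point series for 17 hrs. Read-out was CCF4-AM beta-lactamase FRET (460/530 nm emissions), with CellTiter-Glo viability in the same wells.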

Assay [13] in a line: DH5-alpha competent E. coli microbial cell viability qHTS against the NCATS CANVASS Library (AID 1347377). The settings on record: outcome: dose series up to 46.1 µM unless noted. In outline: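 DH5-alpha E. coli suspension was exposed to an 11-point compound series overnight at 37 °C. Viable cells quantified by ATP luminescence (BacTiter-Glo) after 20 min at room temperature.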

Assay [14] is described as follows: qHTS for Activators of p53 Stress Response Pathway screened against the NCATS CANVASS Library (AID 1347388). In outline:
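Beta-lactamase reporter driven by p53 response elements in HCT-116 cells, read as the 460 nm/530 nm emission ratio after CCF4 loading, following 16 h of exposure to an 11-point series. Cell viability was measured in the same wells by CellTiter-Glo luminescence.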

Assay [15] in a line: qHTS assay for small molecule disruptors of mitochondrial membrane potential screened against the NCATS CANVASS Library (AID 1347389). Further: nearly all actives have a fitted effect of over 60% in size. Further: potency means the concentration at half of the fitted maximal effect. The gist of the method:
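HepG2 cells (2,000/well) plated overnight, then exposed to compounds in 11-point qHTS series for 1 h at 37C before 30 min Mito-MPS dye; depolarization read as fall in red aggregate (590 nm) to green monomer (535 nm) fluorescence.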

Assay [16] can be described thus: qHTS for activators of Nrf2/ARE signaling pathway screened against the NCATS CANVASS Library (AID 1347391). Further: nearly all actives have a fitted effect of over 60% in size. In outline:
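ARE-bla HepG2 beta-lactamase reporter cells exposed to compounds for 16 h at 37C; CCF4 substrate 2 h, fluorescence at ex 405 nm, em 460/530 nm. Viability by CellTiter-Glo luminescence.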

Assay [17] in a line: qHTS for activators of dead-cell proteases activity screened against the NCATS CANVASS Library (AID 1347392).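 Further: luminescence from protease leaking out of membrane-damaged cells cleaving impermeant substrate; rising signal means more cytotoxicity.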 The gist of the method:
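Compounds are pin-transferred onto attached HepG2 cells, giving 11 final concentrations. After 5 h at 37C, AAF-aminoluciferin reagent is added and luminescence is recorded at room temperature.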

A short description of assay [18]: qHTS for inhibitors of Wild type Zika virus screened against the NCATS CANVASS Library (AID 1347396).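 Further: ATP luminescence of surviving cells so rescue from viral cell killing; series mostly up to about 46 µM.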 In outline:
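Protection against wild-type Zika cytopathic effect is measured in African green monkey Vero 766 cells exposed to an 11-point compound series. Surviving cells are quantified by CellTiter Glo luminescence after 72 h.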

Assay [19] is described as follows: Redox Reaction Profiling qHTS: Assay Interference Panel against the NCATS CANVASS Library (AID 1347401). The gist of the method:
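Cell-free redox surrogate: 5 uM resazurin + 200 uM DTT, 50 mM HEPES pH 7.3/50 mM NaCl; cpds pinned, 11-pt qHTS; Ex525/Em598 read t0 and t=15 min, dark.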

Assay [20] in a line: G06 Cancer Cell Toxicity qHTS against the NCATS CANVASS Library (AID 1347368). Further: nearly all actives have a fitted effect of over 60% in size. Further: potency means the concentration at half of the fitted maximal effect. In outline:
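G06 dog glioma cells, 500 per well, exposed 72 hr at 37C, 5% CO2 to compounds in an 11-point series. Cytotoxicity read as ATP content by CellTiterGlo luminescence.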

Each structure is given as a SMILES string. Inconclusive results are not listed. Active and inactive are the calls of the source. The call rests on the fitted dose curve; in most records, active means well fitted curve in the direction sought with a large enough effect; inconclusive means small, poorly fitted or top-dose-only effect, or another doubt; inactive means no such curve, though single readings can be large; an effect the other way counts as inactive or inconclusive.

For the compound `C[C@@H]1O[C@@H](O[C@@H]2[C@@H](O)[C@H](O[C@@H]3[C@@H](O)[C@@H](O)C(O[C@H]4[C@H](OC(=O)[C@]56CCC(C)(C)C[C@H]5C5=CCC7[C@@]8(C)C[C@H](O)[C@H](O[C@@H]9C[C@H](CO)[C@@H](O)[C@H](O)[C@H]9O)[C@@](C)(CO)C8[C@H](O)C[C@@]7(C)[C@]5(C)CC6)OC[C@H](O)[C@@H]4O)O[C@H]3C)OC[C@H]2O)[C@H](O)[C@H](O)[C@H]1O` (stereo partly drawn), in assay [1], the Potency is 24.3 µM (active). Moreover, the Potency result in assay [2], in assay [3], in assay [4], in assay [5], in assay [6] and in assay [7] was “inactive” in each case. Besides, the Potency entry in [8], in assay [9], in [10], in [11], in assay [12] and in assay [14] was “inactive” in each case. Besides, the Potency entry in [15], in assay [16], in assay [17], in assay [18] and in [19] was “inactive” throughout. Besides, the compound was called inactive in [13].
`CC(C)=CCC[C@@H](C)[C@@H]1CC[C@@]2(C)C[C@H]3C(C)=CC(=O)[C@@H]3/C(C=O)=C\C[C@H]12`: the Potency was 44 µM (active) in assay [1]; 7.49 µM (active) in assay [2]; 2.66 µM (active) in assay [3]; 11.8 µM (active) in assay [4]; 3.72 µM (active) in assay [5]; 10.6 µM (active) in [6]. The Potency in assay [7] is 9.35 µM (active); in assay [9], 10.5 µM (active); in assay [20], 16.6 µM (active). In addition, the Potency entry in [8], in assay [16] and in assay [17] was “inactive” each time. Besides, the outcome in assay [13] was inactive.
For the compound `C=C1[C@H]2CC[C@@]3(C=CC(=O)[C@@](C)(CCC(=O)Nc4c(O)ccc(C(=O)O)c4O)C3C2)[C@H]1O` (stereo partly drawn), in assay [1], the Potency is 44 µM (active). In addition, the Potency entry in [2], in [3], in [4], in [5], in assay [6] and in [7] was “inactive” in each case. For the same compound, the Potency entry in assay [8], in assay [9], in assay [20], in assay [11], in [12] and in assay [14] was “inactive” in each case. For the same compound, the Potency result in [15], in assay [16], in [17], in assay [18] and in [19] was “inactive” each time. Also, in assay [13], the compound was classed as inactive.
Regarding `C[C@@]12CCC[C@@](C)(C(=O)O)[C@H]1C[C@@H](O)[C@]13C[C@H]4C[C@H](O[C@@]4(C)C1)[C@@H]23`, the Potency in [1] is 31.1 µM (active). The Potency result in [2], in assay [3], in [4], in assay [5], in assay [6] and in [7] was “inactive” each time. Also, the Potency entry in assay [8], in assay [9], in [10], in [20], in assay [11] and in assay [12] was “inactive” in each case. In addition, the Potency result in assay [14], in [15], in [16], in [17], in [18] and in assay [19] was “inactive” each time. Also, in [13], the call was inactive.
For the compound `CC[C@@H]1C[C@@]2(CC)OC(=O)[C@@]3(CC)OC(=O)[C@@H]1[C@@H]23`, the Potency result in [1], in assay [2], in assay [3], in assay [4], in assay [5] and in [6] was “inactive” throughout. Further, the Potency result in assay [7], in assay [8], in assay [9], in assay [10], in [20] and in assay [11] was “inactive” each time. For the same compound, the Potency entry in assay [12], in assay [14], in assay [15], in assay [16], in [17] and in [18] was “inactive” throughout. Besides, the Potency result in [19] is “inactive”. In addition, the result in [13] was inactive.
Take `CC1(C)C=Cc2c(ccc3c2OC[C@@H](c2ccc(O)cc2O)C3)O1`: the Potency in [1] was 44 µM (active); in assay [15], 14.8 µM (active). Further, the Potency entry in assay [2], in [4], in assay [6], in [7], in assay [8] and in [9] was “inactive” throughout. The Potency result in assay [10], in assay [20], in [11], in assay [12], in assay [14] and in assay [17] was “inactive” throughout. The Potency entry in assay [18] and in [19] was “inactive” throughout. The call in assay [13] was inactive.
